Assay outcomes deposited in PubChem BioAssay by National Center for Advancing Translational Sciences (NCATS).
ELG1 repair inh: qHTS screen for small molecules that inhibit ELG1-dependent DNA repair in human embryonic kidney (HEK293T) cells expressing luciferase-tagged ELG1; AID 504467, 2011; Potency, µM (top dose mostly 46.1 µM), for the others: at the highest dose activity change, negative = inhibition, actives largely listed as inhibitors; HEK293T ELG1-luciferase reporter, luminescence, 16 h; DNA damage induced by 5-fluorouridine; hit rate 2.3% among 330,000; also: potency is read from the fitted curve at half-maximal effect; nearly all actives have a fitted effect of over 55% in size
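Quantitative HTS, concentration-response format. 2,000 cells/well co-treated with 5-fluorouridine and compound, 16 hr in 5% CO2 at 37 °C; ONE-Glo luminescence read after 30 min.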
HT1080 IDH1KD tx: qHTS for induction of synthetic lethality in tumor cells producing 2HG: qHTS for the HT-1080-IDH1KD cell line. AID 686971, 2013. HT-1080 IDH1 knockdown viability, ATP luminescence, 48 h. hit rate 2% among 360,000. Potency, µM (titrated, usually from 46.1 µM), for the others: at the highest dose activity, negative = toxicity, most hits filed as cytotoxic;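 also: potency is read from the fitted curve at half-maximal effect; 0% = DMSO wells and -100% = cell-free medium wells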
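In this qHTS, HT-1080 cells depleted of IDH1 are exposed for 48 h at 37 °C to compound titrations. Toxicity is scored from CellTiter-Glo luminescence, with DMSO as full viability and medium alone as none.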
TDP1 cell noCPT: qHTS for Inhibitors of human tyrosyl-DNA phosphodiesterase 1 (TDP1): qHTS in cells in absence of CPT; DT40 Tdp1-/- hTDP1 cells, no CPT, ATP luminescence, 48 h; hit rate 15% among 420,000; Potency, µM (doses to about 46.2 µM), inactives show top-dose activity change, negative = growth inhibition, hits mostly inhibitors; also: potency is read from the fitted curve at half-maximal effect; nearly all actives have a fitted effect of over 55% in size
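Readout: luminescence from CellTiter-Glo after 30 min in the dark at RT. Cells: DT40 Tdp1-/- with stable hTDP1, 400/well. Exposure: compounds alone, ≥48 hr, 37 °C.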
IL-1B inflam inh: qHTS for Inhibitors of Inflammasome Signaling: IL-1-beta AlphaLISA Primary Screen; activity change, % at 57.5 µM; hit rate 4.7% among 360,000; THP-1 LPS/ATP IL-1B secretion, AlphaLISA, 16 h; active compounds read low; AID 743279, 2014; in the data active = activity change below about -50%; inconclusive = mostly about -30% to -49%
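THP-1 cells pretreated 1 hr with compounds (up to 57.5 uM final), then stimulated with LPS (250 ng/mL final) plus ATP (1.25 mM final); secreted IL-1B measured by AlphaLISA after 16 hr, decreased signal indicating inhibition.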
TDP1 cell CPT: qHTS for Inhibitors of human tyrosyl-DNA phosphodiesterase 1 (TDP1): qHTS in cells in presence of CPT | chicken DT40 Tdp1-/-;hTDP1 cells + 20 nM CPT, ATP luminescence, 48 h | Potency, µM (titrated, usually from 46.2 µM), inactives show at the top dose activity change, negative = growth inhibition, actives largely listed as inhibitors | hit rate 12% among 420,000 | AID 686979, 2013; also: potency is read from the fitted curve at half-maximal effect; nearly all actives have a fitted effect of over 55% in size
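Cell growth measured by CellTiter-Glo luminescence after a minimum 48 h, 37 C compound exposure with 20 nM CPT in Tdp1-knockout DT40 cells stably expressing hTDP1, seeded 400/well; qHTS titration format.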
HT1080-NT tox: qHTS for induction of synthetic lethality in tumor cells producing 2HG: qHTS for the HT-1080-NT fibrosarcoma cell line; HT-1080-NT fibrosarcoma viability, CellTiter-Glo ATP luminescence, 48 h; Potency, µM (doses to about 46.1 µM), for the others: top-dose activity, negative = less viability, hits mostly cytotoxic; hit rate 1.6% among 360,000; AID 686970, 2013;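 also: NT is the 2HG producing partner of a matched IDH1 knockdown line; potency is read from the fitted curve at half-maximal effect; 0% = DMSO-treated cells and -100% = media-only wells without cells; nearly all actives have a fitted effect of over 55% in size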
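Toxicity toward the 2HG-producing NT line was scored as %Activity, normalised to DMSO and no-cell wells, from CellTiter-Glo luminescence after 48 hours' treatment.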
An asterisk follows results filed as active; ? = inconclusive; . = no result given. Sampled rows, rich in hits. Any-hit rate of the full collection: about 19%. Unless noted, calls follow the shape of the dose curve; as a rule, active = well fitted curve in the direction sought with a large enough effect; inconclusive = small, poorly fitted or top-dose-only effect, or another doubt; inactive = no such curve, though single readings can be large; an effect the other way counts as inactive or inconclusive. Unless noted, % is scaled to controls: 0 for no effect and ±100 for the full control effect.

SMILES	ELG1 repair inh	HT1080 IDH1KD tx	TDP1 cell noCPT	IL-1B inflam inh	TDP1 cell CPT	HT1080-NT tox
CCOC(=O)N1CCN(S(=O)(=O)c2ccc(OCC)cc2)CC1	0%	12%	-27%	12	?	2%
CCC1CCCCN1CCCNC(=O)c1cc2c(=O)oc3ccc(C)cc3c2s1 (stereo not given)	?	-8%	?	?	?	-8%
O=C1c2cccc(OCC(=O)N3CCCc4ccccc43)c2CCN1Cc1cccnc1	7.3µM*	-11%	9.2µM*	-7	23µM*	-7%
COC(=O)c1ccc(OCC2c3cc(OC)c(OC)cc3CCN2C(=O)Cc2ccc(OC)c(OC)c2)cc1 (stereo not given)	.	.	?	.	23µM*	.
CC(=O)Nc1ccc(S(=O)(=O)N(Cc2ccccc2)C(C)C)cc1	-8%	-17%	21µM*	20	16µM*	-15%
N=c1c2c(n(Cc3ccc(Br)cc3)c3c1CCC3)CCCC2	-5%	18µM*	0.52µM*	-81*	0.92µM*	21µM*
OCCNCc1cc(Br)ccc1OCc1ccccc1Cl	-16%	?	21µM*	-59*	21µM*	?
Cc1ccc(SCCC(=O)N/N=C/c2ccccc2O)cc1	-11%	?	1.3µM*	144	0.65µM*	-30%
CC(=O)Nc1cccc(C(=O)N/N=C/c2c[nH]c3ccccc23)c1	20%	9%	-12%	30	9%	1%
Cc1ccc(O)c(-c2cc(-c3ccc(F)cc3)no2)c1	?	3%	-16%	37	-23%	7%
CCN1CCN(c2ccc(S(=O)(=O)N3CCCCC3)cc2NC(=O)Cc2ccc(OC)cc2)CC1	3%	?	?	-80*	-30%	?
Cc1c(C)n(C)c2ccc(C(=O)NCCCN3CCCCC3)cc12	15%	1%	?	-9	4%	-9%
COC(C(=O)C(O)C(C)O)C1Cc2cc3cc(OC4CC(OC5CC(O)C(O)C(C)O5)C(O)C(C)O4)c(C)c(O)c3c(O)c2C(=O)C1OC1CC(OC2CC(OC3CC(O)C(OC)C(C)O3)C(O)C(C)O2)C(O)C(C)O1 (stereo not given)	.	0.01µM*	0.15µM*	-89*	0.1µM*	?
COc1ccc(C(=O)Nc2ccc3nc(SCC(=O)N(C)c4ccccc4)sc3c2)cc1	.	.	16µM*	.	?	.
COc1ccc(C)cc1N(CC(=O)N1CCc2ccccc2C1)S(C)(=O)=O	-14%	1%	-26%	-1	2%	-3%
Cc1onc(-c2c(Cl)cccc2Cl)c1-c1nnc(-c2ccc(Cl)cc2)o1	?	-28%	16µM*	-1	?	-21%
Cc1ccc(C2(c3ccc(C)cc3)CC2C(=O)Nc2ccc([N+](=O)[O-])cc2O)cc1 (stereo not given)	3%	16µM*	2.6µM*	-73*	3.7µM*	21µM*
COc1ccc(CNC(=O)Nc2ccc3c(c2)c(=O)n(C)n3Cc2cccc(C(F)(F)F)c2)cc1	.	?	23µM*	10	?	-17%
C/C=C1\NC(=O)[C@H](C)NC(=O)[C@@H](NC(=O)[C@@H](Cc2ccc(O)cc2)NC(=O)[C@@H](NC(=O)/C(C)=C/C)C(C)C)[C@@H](C)OC(=O)[C@H](CCCCc2ccc(O)cc2)NC(=O)[C@@H](CCC(=O)O)NC1=O	-2%	13%	0%	23	8%	1%
C=CCN(c1ccc(C(=O)Nc2ccc3c(c2)n(C)c(=O)n3C)cc1)S(C)(=O)=O	?	0%	-25%	115	?	-1%
Cc1nc(SCc2cc(=O)c3cccc(F)c3[nH]2)n[nH]1	.	.	-21%	.	-23%	.
O=C(Nc1ccccc1Cl)c1cc(C2CCCCN2C(=O)CCCc2ccccc2)on1 (stereo not given)	.	-1%	23µM*	23	29µM*	2%
CCN(CC)S(=O)(=O)c1ccc(NC(=O)Nc2cccc(C(F)(F)F)c2)cc1	?	?	2.6µM*	-89*	2.6µM*	?
COc1ccc(NC(=O)CN2C(=O)c3ccccc3S2(=O)=O)cc1OC	4%	-1%	1%	-83*	1%	19%
CCCN(C(=O)c1cnccn1)c1c(N)n(Cc2ccccc2)c(=O)[nH]c1=O	10%	4%	16%	0	1%	12%
SMILES	ELG1 repair inh	HT1080 IDH1KD tx	TDP1 cell noCPT	IL-1B inflam inh	TDP1 cell CPT	HT1080-NT tox
COc1cccc(OCc2cc(C(=O)N3CCCC3c3ccccn3)no2)c1 (stereo not given)	?	2%	?	-9	?	1%
CCCCn1c(N)c(N(CCOC)C(=O)c2ccc3c(c2)OCCO3)c(=O)[nH]c1=O	-3%	12%	9%	7	10%	10%
CCc1nc(CNC(=O)C2CCC(=O)N(Cc3ccccc3F)C2)no1 (stereo not given)	17%	26%	22%	6	17%	?
N#CCN(CC#N)C(=O)C1c2ccccc2Oc2ccccc21	3%	-6%	?	-4	?	13%
O=C(CCc1ccccc1)NNC(=O)Nc1ccc(Cl)cc1	2%	-6%	-12%	-1	-7%	19%
O=C(CCC(=O)N1CCN(c2ccccc2F)CC1)N1CCN(c2ccc(F)cc2)CC1	?	-24%	16µM*	9	?	-1%
COc1cccc(C2=CC(c3ccc(OC)c(OC)c3OC)n3nnnc3N2)c1 (stereo not given)	?	1%	-22%	-1	-22%	1%
CCCC(O)(c1ccc(CC)cc1)C(CN1CCOCC1)c1ccccc1 (stereo not given)	?	21µM*	18µM*	?	16µM*	33µM*
Nc1nnc(-c2ccccc2)c(-c2ccccc2)n1	1%	6%	?	-7	?	5%
Cc1cc(C(C)(C)C)oc1C(=O)N(CC(=O)NC1CCCC1)Cc1ccccc1	-10%	-2%	13µM*	-9	15µM*	8%
COC(=O)c1ccc(Nc2nc(-c3ccc(C)cc3)nc3ccccc23)cc1	.	.	7.3µM*	.	13µM*	.
CCN1CCN(S(=O)(=O)c2ccc(Cl)c(C(=O)Nc3ccccc3N3CCCCC3)c2)CC1	0%	?	26µM*	-73*	16µM*	?
CCCNC(=S)N1CCC(Cc2ccccc2)CC1	2%	-4%	?	?	?	-2%
Cc1nn(-c2ccccc2)c(OC(=O)c2ccccc2F)c1S(=O)(=O)c1ccccc1	.	.	-6%	.	0%	.
CC(C)(C)N1CC(C(=O)Nc2ccc(C#N)cc2)CC1=O (stereo not given)	6%	-3%	-13%	18	-8%	-14%
